This is one part of a sample in which hits are shown more often than they occur.
ST2 inh: inhibitors of human ST2 (IL1RL1) binding to IL-33, primary screen, biochemical, AlphaLISA | Interleukin-1 receptor-like 1 (Homo sapiens), Q01638 | AlphaLISA ST2-Fc/biotin-IL-33 interaction, 1 h | inhibition, % for hits at 17 µM | 2.3% of 78,000 active | AID 1259354, 2018; in the data active means inhibition above about 30%
Target sequence (Q01638 whole entry, looked up): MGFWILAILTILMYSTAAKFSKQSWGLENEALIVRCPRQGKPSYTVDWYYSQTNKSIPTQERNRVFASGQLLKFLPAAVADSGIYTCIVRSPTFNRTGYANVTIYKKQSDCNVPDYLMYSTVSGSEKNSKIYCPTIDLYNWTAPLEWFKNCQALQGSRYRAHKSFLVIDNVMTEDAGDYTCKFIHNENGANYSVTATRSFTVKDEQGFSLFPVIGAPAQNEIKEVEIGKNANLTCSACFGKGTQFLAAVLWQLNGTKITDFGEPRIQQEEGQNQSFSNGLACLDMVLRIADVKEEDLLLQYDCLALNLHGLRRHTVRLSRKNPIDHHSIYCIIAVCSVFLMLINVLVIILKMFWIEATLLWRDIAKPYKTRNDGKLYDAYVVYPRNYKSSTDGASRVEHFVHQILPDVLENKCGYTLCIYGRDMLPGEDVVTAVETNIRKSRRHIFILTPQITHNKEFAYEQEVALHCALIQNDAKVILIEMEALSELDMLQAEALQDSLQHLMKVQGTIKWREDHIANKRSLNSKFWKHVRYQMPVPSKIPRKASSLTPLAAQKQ
The depositor's hits bear a star; i = inactive.

SMILES | ST2 inh
O=[N+]([O-])c1ccc(NCc2ccccc2)c2ncccc12 | 51%*
COCCC(=O)N1C[C@@H]2C[C@H](C1)c1ccc(NC(=O)c3ccc(C#N)cc3)c(=O)n1C2 | 35%*
Cc1ccccc1N1CCN(Cc2ccc(N(C)C)cc2)CC1 | 45%*
Nc1nonc1NC(=O)CSCC(=O)Nc1nonc1N | i
Cc1cc(C2C[C@H]3CC[C@@H](C2)N3Cc2cc3n(n2)CCNC3)ccc1F (stereo not given in full) | i
COc1ccccc1-c1cc([C@H]2CN3CC[C@H]2C[C@@H]3CO)nc(C)n1 | i
COc1ccccc1N1CCN(Cc2ccc(Cl)cc2)CC1 | i
CCCNC(=O)OC[C@H]1C[C@@H]2CCN1C[C@@H]2c1cc(C2CCCC2)nn1C | i
Cc1ccccc1-c1ccc2n(c1=O)C[C@H]1C[C@@H]2CN(C(=O)Nc2ccc(Cl)cc2)C1 | i
COc1ccc(Br)cc1CN1CCN(c2ccccc2C)CC1 | i
COc1ccc(CN2CCN(c3ccccc3)CC2)c(OC)c1 | i
CCN1CCN(Cc2cc(Br)c(O)c(OC)c2)CC1 | i
O=C(NC1CC1)[C@H]1CN2CCC1C[C@@H]2Cn1cc(C2(O)CCCC2)nn1 (stereo not given in full) | i
Cc1c(C(c2ccccc2Cl)c2c(O)c3ccccc3oc2=O)c(=O)n(-c2ccccc2)n1C (stereo not given) | i
Fc1ccc(N2CCN(Cc3ccc(F)c(Br)c3)CC2)cc1 | i
O=C(c1ccccc1)N1C[C@@H]2C[C@H](C1)c1c(/C=C/c3ccc(Cl)cc3)ccc(=O)n1C2 | i
CCN1C(=O)NC(=O)/C(=C\c2cn(CC(=O)NCCOC)c3ccccc23)C1=O | i
CC[C@H]1CN2CC[C@H]1C[C@@H]2CNC(=S)Nc1cccc(SC)c1 | i
O=c1c2ccccc2nc(/C=C/c2ccc(F)cc2)n1-c1ccccc1 | i
CC(C)(O)c1cn(C[C@H]2CC3CCN2C[C@@H]3C(=O)Nc2nccs2)nn1 (stereo not given in full) | i
Cc1ccc(CN2CCN(c3ccc(Cl)cc3)CC2)cc1 | i
Cc1noc(C)c1NC(=O)N1CCN2CCN(C)CC2C1 (stereo not given) | i
CCN(CCNc1ccc([N+](=O)[O-])c2cccnc12)S(=O)(=O)c1ccccc1 | i
Cc1ccc(S(=O)(=O)NC[C@H]2C[C@@H]3CCN2C[C@@H]3CN2CCN(c3ccccc3)CC2)cc1 | 33%*
COc1ccc(/C=C/c2nc3ccccc3c(=O)n2-c2ccccc2[N+](=O)[O-])cc1 | 44%*
SMILES | ST2 inh
O=[N+]([O-])c1cccc(CN2CCN(c3ccc(Cl)cc3)CC2)c1 | 47%*
COc1ccc(-n2c(/C=C\c3ccccc3F)nc3ccccc3c2=O)c(OC)c1 | 30%*
CCOC(=O)c1nc2ccccc2c(=O)n1-c1cc(Cl)c(OC)cc1OC | i
Cc1ccccc1N1CCN(Cc2cccc(Cl)c2)CC1 | i
O=[N+]([O-])c1ccccc1CN1CCN(c2ccc(Cl)cc2)CC1 | i
COc1cc(C)c(CN2CCN(c3ccccc3)CC2)cc1C | 31%*
CCSc1ncc(CN2C[C@H]3CC=CC[C@H]3C2)cn1 | i
CCOc1ccc(CN2CCN(c3ccccc3C)CC2)cc1 | i
O=S(=O)(NC[C@H]1C[C@@H]2CCN1C[C@@H]2CN1CCCC1)c1cccs1 | i
CCN(CC)C(=O)Cn1cc(/C=C2\C(=O)NC(=O)N(c3ccccc3F)C2=O)c2ccccc21 | i
CC1N=C(c2ccccc2)c2ccccc2N(CC(=O)NCCc2ccccc2)C1=O (stereo not given) | i
CCOc1ccc(CN2CCN(c3ccc(OC)cc3)CC2)cc1 | 34%*
CN(C)C(=O)[C@H]1CN2CC[C@H]1C[C@@H]2Cn1cc(COc2ccccc2)nn1 | i
Nc1nnc(N)n1N | i
CC(C)NC(=O)OC[C@H]1C[C@@H]2CCN1C[C@@H]2c1cc(C2CCCCC2)nn1C | i
CSc1ccc(-c2ccc(=O)n3c2[C@@H]2C[C@@H](CN(C(=O)c4cccs4)C2)C3)cc1 | i
Cc1ccnc(CC(C)N(C)Cc2cccc3cnccc23)c1 (stereo not given) | i
O=[N+]([O-])c1ccc(CN2CCN(c3ccc(Cl)cc3)CC2)cc1 | i
COc1ccc2c(c1)c(CCN)c(C)n2Cc1ccccc1 | 38%*
Cn1nc(-c2ccc(F)cc2)cc1[C@H]1CN2CC[C@H]1C[C@@H]2CNC(=S)Nc1ccccc1 | i
O=c1c2ccccc2nc(-c2ccccc2)n1-c1ccccc1 | i
O=C(NC1CCCCC1)N1C[C@@H]2C[C@H](C1)c1ccc(-c3cncnc3)c(=O)n1C2 | i
Cc1ccccc1N1CCN(Cc2ccc(Cl)cc2)CC1 | i
Oc1cccc(CN2C[C@@H](c3ccccc3)[C@@H]3[C@H]2C2CCN3CC2)c1 | i
O=[N+]([O-])c1ccc(N2CCN(Cc3ccc(O)cc3)CC2)cc1 | i
SMILES | ST2 inh
Cc1cccc(NC(c2ccc(N(C)C)cc2)c2ccc3ccc(C)nc3c2O)n1 (stereo not given) | 44%*
COc1ccccc1-c1cc([C@H]2CN3CC[C@H]2C[C@@H]3CNS(=O)(=O)c2ccc(NC(C)=O)cc2)n(C)n1 | i
CN1CCN(Cc2c[nH]c3ccccc23)CC1 | i
O=S(=O)(NC[C@H]1C[C@@H]2CCN1C[C@@H]2CN1CCC(Cc2ccccc2)CC1)c1ccc(Cl)cc1 | i
Fc1ccc(CN2CCN(c3cccc(Cl)c3)CC2)cc1 | i
Cc1cccc(CN2CCN(c3ccccc3C)CC2)c1 | i
CCCCNC(=O)C(CC)N1C(=O)C(C)N=C(c2ccccc2)c2ccccc21 (stereo not given) | i
CN1CCN([C@H]2[C@@H]3OC[C@@H](O3)[C@@H](NCc3ccccn3)[C@@H]2O)CC1 | i
Nc1c2c(nc3ccccc13)CCCCC2 | i
COc1cccc(CN2CCN(c3ccc(F)cc3)CC2)c1 | i
Cc1ccccc1-c1noc(CNC(C)Cc2cccs2)n1 (stereo not given) | i
N#CC1=C(N)Oc2n[nH]c(C(F)(F)F)c2C1c1ccc(F)cc1 (stereo not given) | i
CN1CCN(C[C@H]2CN3CC[C@H]2C[C@@H]3CNS(=O)(=O)c2cccs2)CC1 | i
CSCc1noc(CNC(C)Cc2ccccc2F)n1 (stereo not given) | i
Cc1nc(SCC(=O)N2C[C@@H]3C[C@H](C2)c2cccc(=O)n2C3)n[nH]1 | i
COc1ccc([N+](=O)[O-])cc1O | i
O=C1C2CCCN2C(c2cccc(Br)c2)N1c1ccccn1 (stereo not given) | i
CN(C)c1ccc(CN2CC=C(c3ccc(F)cc3)CC2)cc1 | 40%*
O=C(Nc1nc2ccccc2s1)c1cccn(Cc2ccc(Br)cc2)c1=O | i
COc1ccc(CN2CCN(c3ccccc3)CC2)cc1O | i
O=c1ccc(-c2ccccc2F)c2n1C[C@H]1C[C@@H]2CN(Cc2ccc(CO)o2)C1 | i
COc1cc(/C=C/[N+](=O)[O-])c(OC)cc1C | 42%*
COc1ccc(C2(CN)CCCC2)cc1OC | i
Fc1ccc(CN2CCN(c3ccccc3)CC2)c(F)c1 | i
CC(C)(C)c1ccc(OCCNc2ccc([N+](=O)[O-])c3cccnc23)cc1 | 55%*
CCN(CC)C[C@H]1CN2CC[C@H]1C[C@@H]2CNC(=O)c1ccc(N(C)C)cc1 | i
O=[N+]([O-])c1cc(F)c(N2CCCCC2)cc1Br | 42%*
C#CCOc1c(I)cc(/C=C/[N+](=O)[O-])cc1OC | i
Cc1ccccc1CN1CCN(c2ccc([N+](=O)[O-])cc2)CC1 | 36%*

Screening data as filed in PubChem BioAssay.
